High-throughput results deposited in PubChem by National Center for Advancing Translational Sciences (NCATS).
The list is not random: actives were taken first. Their share in the collection is about 4%.
D1 PAM – Potentiators of Human D1 Dopamine Receptor: qHTS; 0.036% of 360,000 active; potentiation, % at 10 µM; HEK293 TREx D1 cells, calcium flux, dopamine EC20 potentiation; D(1A) dopamine receptor (Homo sapiens), P21728; in the data active means potentiation above about 30%; further: 0% is about no effect
Target sequence (P21728 whole entry, looked up): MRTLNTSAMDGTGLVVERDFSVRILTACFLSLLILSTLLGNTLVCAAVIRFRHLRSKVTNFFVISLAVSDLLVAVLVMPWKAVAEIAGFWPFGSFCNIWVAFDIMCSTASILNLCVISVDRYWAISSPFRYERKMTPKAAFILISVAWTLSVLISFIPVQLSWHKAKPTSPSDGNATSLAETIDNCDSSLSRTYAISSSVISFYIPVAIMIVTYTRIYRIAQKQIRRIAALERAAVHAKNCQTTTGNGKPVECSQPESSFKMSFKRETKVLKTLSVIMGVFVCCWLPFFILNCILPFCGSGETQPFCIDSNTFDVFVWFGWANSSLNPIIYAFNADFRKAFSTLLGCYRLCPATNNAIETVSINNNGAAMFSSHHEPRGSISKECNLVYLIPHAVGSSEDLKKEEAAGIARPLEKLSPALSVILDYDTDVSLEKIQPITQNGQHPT
TRHR PAM – qHTS for Small Molecule Agonists and Allosteric Enhancers of Human TRH Receptor: Primary Screen for Enhancers; Thyrotropin-releasing hormone receptor (Homo sapiens), P34981; TRHR cells, fluo-8 calcium fluorescence, EC20 TRH enhancement; enhancement, % at 2 µM; 0.66% of 360,000 active; in the data active means enhancement above about 30%; further: 0% is about no effect
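TRHR-expressing cells loaded with fluo-8 calcium dye were read kinetically (ex 480/em 530) during compound addition, then stimulated with an EC20 of TRH (10 nM final). Enhancement of the Gq-mediated intracellular calcium response was scored.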
GRP78 ERSR act – qHTS for Inducers of the Endoplasmic Reticulum Stress Response (ERSR) in Human Glioma: qHTS. U87-MG GRP78 promoter luciferase reporter, 16 h. AID 602332, 2012. 0.02% of 420,000 active. Potency, µM, for the others: top-dose activation, hits mostly activators; active means well fitted activation curve with a large enough effect; inconclusive means small, poorly fitted or top-dose-only effect; inactive means no such curve, though single readings can be large or run the other way; further: potency means the concentration at half of the fitted maximal effect; series mostly up to about 76 µM; % of control where 0% means no effect; nearly all actives have a fitted effect of over 35% in size
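Stably transfected U87-MG human glioma cells carrying a GRP78-based luminescent sensor were seeded at 1000 cells/well, pin-dosed with compounds and incubated 16 h. Luciferase reagent was then added, and end-point luminescence was read after 10 min at room temperature.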
TRHR ag – qHTS for Small Molecule Agonists and Allosteric Enhancers of Human TRH Receptor: Primary Screen for Agonists. Thyrotropin-releasing hormone receptor (Homo sapiens), P34981. TRHR cells, calcium flux fluo-8, FDSS agonist mode. activation, % at 2 µM. 0.18% of 360,000 active. AID 493084, 2011; further: 0% is about no effect
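Fluo-8-loaded TRHR cells; 10 s baseline, compound added, kinetic Ca2+ fluorescence read 1/s, agonist mode.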
D1 antagonist – Antagonist of Human D 1 Dopamine Receptor: qHTS | AID 504652, 2011 | HEK293 TREx D1 cells, calcium flux, dopamine EC80; active compounds read low | 3.2% of 360,000 active | activity change, negative = inhibition, % at 10 µM; in the data active means activity change below about -30%; further: on the % scale 0 is the no-effect control and ±100 the full control effect
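After overnight tetracycline induction at 30 C, force-coupled D1 HEK293 cells took up a no-wash calcium dye at room temperature. Compounds were added and monitored 180 s, and the response to EC80 dopamine was then recorded.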
D1 ag – Allosteric Agonists of the Human D1 Dopamine Receptor: qHTS. D(1A) dopamine receptor (Homo sapiens), P21728. HEK293 T-REx D1 cells, calcium flux, agonist mode. activation, % at 2 µM. 1% of 360,000 active. AID 504660, 2011; further: 0% is about no effect
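Agonism was scored from calcium flux recorded over 180 s (1 read/s) after pintool compound addition, following a 10-cycle baseline. Cells were inducible force-coupled HEK293 TREx D1, plated overnight at 30 C and loaded with no-wash calcium dye.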
Numbers without * were called inactive; ? = inconclusive; . = not tested or not shown; ! = a repeat was not active. Unless noted, no stated cut-off is given here; in the data, active means activation above about 30%; inactive means the rest.

SMILES	D1 PAM	TRHR PAM	GRP78 ERSR act	TRHR ag	D1 antagonist	D1 ag
CCCCCCCCCCOC(=O)Cn1c(COc2ccccc2)[n+](C)c2ccccc21	-10	-1	-13%	1	-42*	124*
Cc1cc(O)c(NC(=S)NC(=O)c2ccc(-c3ccc(Cl)cc3)o2)cc1C	-2	-1	-12%	0	-34*	2
COc1ccccc1NC(=O)c1cc2ccc3cccnc3c2[nH]1	-1	23	-6%	0	-3	3
N#Cc1ccc(-c2ccc(F)cc2)nc1Oc1ccc(Cl)c(Cl)c1	-4	-1	-1%	0	0	2
Cc1ccc(NC(=O)CC2=NC(=O)C(CC(=O)Nc3ccccc3F)S2)cc1 (configuration not stated)	-5	3	5%	0	-50*	1
CC(=O)c1ccc(N2CCN(C(=O)CCCn3c(=S)[nH]c4cc5c(cc4c3=O)OCO5)CC2)cc1	-7	2	0%	-1	-8	1
CC(=O)c1cccc(NC(=O)NCCc2c[nH]c3ccccc23)c1	13	-1	-2%	-1	-12	5
Cc1ccc(NC(=O)CCSc2ccccc2)c(C)c1	5	2	.	-1	-30*	0
CCOC(=O)c1[nH]cnc1C(=O)Nc1ccc(Cl)cc1	-10	5	-1%	0	0	0
CCOc1ccc(C(=O)Nc2cccc(OCc3cc(=O)n4ccccc4n3)c2)cc1	-3	-7	-2%	-1	-17	-2
O=C(c1ccccc1)N1CCN(Cc2ccccc2)CC1	-5	0	-4%	1	-53*	0
CN1c2ccccc2N(C)C1(C)c1cccc2ccccc12	-6	-6	5%	0	-13	4
O=[N+]([O-])c1ccc(N(c2ccccc2)c2ccccc2)cc1	1	-1	-2%	0	21	42*
O=[N+]([O-])c1ccc(N=Cc2sc3ccccc3c2O)cc1	-7	-4	1%	7	7	32*
Cc1nn(C(=O)COc2ccccc2)c(C)c1Sc1ccccc1	-2	5	.	-1	-65*	110*
CCOC(=O)c1c(C)oc2ccc(N(C(=O)c3ccncc3)S(=O)(=O)c3ccc(Br)cc3)cc12	-5	-5	-2%	0	-57*	3
Cc1nc2scc(C)n2c(=O)c1S(=O)(=O)Nc1cccc(O)c1	-5	-2	-4%	0	-48*	4
CC1=NN(c2ccccc2)C(=O)/C1=C\C=C1/N(C)c2ccccc2C1(C)C	-3	-12	-4%	12	-19	68*
O=C(CCCc1ccccc1)Nc1ccccc1[N+](=O)[O-]	3	-5	4%	0	-3	1
CC(=O)Oc1ccc2nc(CN3C(=O)c4ccc([N+](=O)[O-])cc4C3=O)oc(=O)c2c1	0	-3	-1%	0	3	0
CC(C)Oc1cccc(C(=O)NC(=S)Nc2ccccc2N2CCOCC2)c1	-3	-7	-7%	1	21	6
COc1ccccc1NC(=S)N1CCCc2ccccc21	3	6	0%	0	13	2
N#Cc1ccc(NC(=O)COCc2cc(-c3ccc4c(c3)OCO4)on2)cc1	-2	2	-5%	0	-40*	5
O=C(OCC(=O)C12CC3CC(CC(C3)C1)C2)c1ccc(O)cc1O	43*	-6	5%	0	-1	93*
Cc1cccc(C)c1N(CC(O)Cn1c2ccccc2c2ccccc21)S(C)(=O)=O (configuration not stated)	-4	3	0%	3	-36*	8
SMILES	D1 PAM	TRHR PAM	GRP78 ERSR act	TRHR ag	D1 antagonist	D1 ag
CCN(CC)CCn1c(OC)cc(=O)[nH]c1=O	0	14	-5%	1	-1	-3
Cc1cccc(C)c1NC(=S)NCCc1ccc(O)c(O)c1	-15	0	16µM*	1	-48*	5
CCCCC(=O)N1CCN(c2nc(-c3ccc(F)cc3)cs2)CC1	-4	0	1%	-1	-31*	2
COC(=O)c1ccc(NC(=O)C2CCN(S(C)(=O)=O)CC2)cc1	-3	1	1%	0	-7	0
COc1ccc(NC(=O)Cn2c(CCC(=O)O)ccc2-c2ccccc2)cc1Cl	6	0	.	0	-16	0
Cc1ccc(NC(=O)C(=O)NC2CCCCC2)cc1	12	-1	1%	0	-14	2
CN(C)c1ccc(CN(C(=O)c2cccs2)C2CCS(=O)(=O)C2)cc1 (configuration not stated)	0	8	-4%	-1	16	-4
COc1ccc2c(Cl)c(C(=O)N/N=C/c3ccc4c(c3)OCO4)sc2c1	-7	8	5%	1	13	3
CCCc1nc2ccccc2c(C(=O)OCC(=O)N2CCc3ccccc32)c1CC	-6	-6	-4%	0	-19	2
CCOC(=O)c1ccc(NS(=O)(=O)c2cn(C)cn2)cc1	-3	5	-4%	0	4	0
O=C(COC(=O)c1cccc(S(=O)(=O)N2CCN(c3ccccc3)CC2)c1)NCC1CCCO1 (configuration not stated)	-4	9	-2%	0	-34*	3
CSc1ccc2c(c1)C(N1CCN(C)CC1)Cc1ccccc1S2 (configuration not stated)	-2	-3	-13%	3	-87*	24
COc1cc2c(cc1OC)C1CC(=O)C(CC(C)C)CN1CC2 (configuration not stated)	-1	-2	-1%	1	5	1
CC(=O)c1cccc(N(CC(=O)NC2CCCC2)C(=O)c2csnn2)c1	.	2	-3%	1	-39*	10
CCCCc1nc2ccccc2c(N)c1CCC (tested in a mixture with another compound)	-5	6	-7%	0	-47*	50*
O=C(O)c1ccc2c(=O)[nH]c(CCl)nc2c1	-3	33*	-4%	1	-4	5
Cn1c(SCc2cccc(C(F)(F)F)c2)nnc1-c1ccco1	-3	-5	-1%	-1	-3	0
CCOC(=O)c1c(NC(=O)c2nc3n(n2)C(C(F)F)CC(C)N3)sc2c1CCCC2 (configuration not stated)	-2	9	-3%	0	1	0
COc1ccccc1C1=CC(=O)C[C@H](c2ccc(Cl)cc2)C1	-5	-4	-1%	1	-36*	12
O=[N+]([O-])c1ccccc1OCCN1CCOCC1	-4	-4	-3%	1	6	4
COc1cccc(N2CCN(C(=O)CN(c3ccc(C)cc3)S(=O)(=O)c3c(C)n[nH]c3C)CC2)c1	-2	2	-2%	1	-8	-1
